D2 PAM-1 = positive allosteric modulators of human D2 dopamine receptor | HEK293 T-REx D2, calcium flux, EC20 dopamine potentiation | potentiation, % at 10 µM | 340,000 tested, 0.34% active;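 active = potentiation over 3 SD above the plate norm, cut at about 30% in these data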; also: 0% is about no effect
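Primary screen. Calcium kinetics in induced HEK293 T-REx D2 cells: compound pre-addition 180 s, EC20 dopamine, 180 s more.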
D2 ag-1 = agonists of human D2 dopamine receptor (beta-arrestin) | activation, % (no concentration beside the values) | P14416 | DiscoveRx PathHunter D2 beta-arrestin, luminescence, 90 min; 100% = 57 uM dopamine signal | 360,000 tested, 0.084% active; in the data active = activation above about 40%; inconclusive = between about 15% and that limit
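DiscoveRx PathHunter D2 beta-arrestin cells (2,100/well) attached overnight, then compound-stimulated 90 min at 37 C in HBSS/10 mM HEPES/0.1% Tween-20 buffer; beta-galactosidase complementation read by luminescence after 1 h at ambient temperature. Dopamine 57 uM final (EC100) as control.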
D2 antag = antagonizes the human D2 dopamine receptor; P14416; HEK293 TREx D2 cells, calcium flux, dopamine EC80; 340,000 tested, 2% active; inhibition, % at 10 µM; in the data active = inhibition above about 30%; inactive = below that, where a call was filed; also: 0% is about no effect
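Compounds are added to dye-loaded, induced HEK293 T-REx cells coupled to calcium release via D2; after a 3 min kinetic read an EC80 dopamine stimulus is given and fluorescence is recorded for 3 more min.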
D2 ag-2 = agonists of human D2 dopamine receptor. HEK293 T-REx D2 cells, calcium flux agonist mode. activation, % at 2 µM. 340,000 tested, 0.53% active;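 active = activation over 3 SD above normal in the single-dose calcium agonist read, cut at about 30% in these data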; also: 0% is about no effect
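Tetracycline-induced HEK293 T-REx cells with force-coupled D2 receptor, plated overnight at 30 C, loaded with no-wash calcium dye. After a 10 s baseline, compound was pin-added and calcium flux read kinetically for 180 s; calcium rises flagged agonists.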
D2 PAM-2 = human D2 receptor positive allosteric modulation; P14416; DiscoveRx D2 beta-arrestin cells, luminescence, 90 min; 100% = 57 uM dopamine signal; potentiation, % (test concentration not listed); 360,000 tested, 0.23% active; in the data active = potentiation above about 50%; inconclusive = mostly about 30% to 49%
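PathHunter D2 cells, attached overnight at 37 deg C, received compound in DMSO plus dopamine at EC20 (50 nM final) for 90 min at 37 deg C. Beta-arrestin recruitment was read as luminescence after 1 h with detection reagent at ambient temperature.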
D3 arrestin ag = D3 receptor agonism confirmed, beta-arrestin readout; shares compounds with D2 ag-2; DiscoveRx D3 beta-arrestin cells, luminescence, 90 min; Potency, µM (highest dose often 76.9 µM), without a hit: at the top dose activation, actives largely listed as activators; 2,300 tested, 4% active; AID 720506;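 also: potency is read from the fitted curve at half-maximal effect; 100% = dopamine control response; nearly all actives have a fitted effect of over 70% in size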
Target sequence (P35462 whole entry, looked up): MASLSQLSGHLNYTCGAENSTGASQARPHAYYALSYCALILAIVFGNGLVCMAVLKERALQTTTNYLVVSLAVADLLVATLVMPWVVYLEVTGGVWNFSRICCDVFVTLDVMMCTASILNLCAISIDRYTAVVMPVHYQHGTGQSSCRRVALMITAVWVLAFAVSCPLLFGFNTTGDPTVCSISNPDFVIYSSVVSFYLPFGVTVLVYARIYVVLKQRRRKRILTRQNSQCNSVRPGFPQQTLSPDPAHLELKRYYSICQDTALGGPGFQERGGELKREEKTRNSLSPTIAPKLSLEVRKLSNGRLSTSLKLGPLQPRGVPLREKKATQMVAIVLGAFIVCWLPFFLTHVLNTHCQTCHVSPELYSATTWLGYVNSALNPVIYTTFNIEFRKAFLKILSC
D2 ag-3 = D2 receptor agonism, beta-arrestin counterscreen | 2,300 tested, 5.9% active | Potency, µM (doses to about 76.9 µM), for the others: at the highest dose activation, most hits filed as activators | shares compounds with D2 ag-2 | DiscoveRx PathHunter D2 beta-arrestin, luminescence, 90 min; response scale: percent relative to full dopamine signal; also: potency is read from the fitted curve at half-maximal effect; % of control where 0% means no effect; nearly all actives have a fitted effect of over 70% in size
Active calls of the source: *; ? = inconclusive; . = no result shown. Sampled rows, rich in hits. Any-hit rate of the full collection: about 2.4%. Unless noted, calls follow the shape of the dose curve; as a rule, active = well fitted activation curve with a large enough effect; inconclusive = small, poorly fitted or top-dose-only effect; inactive = flat fitted curve, though single readings scatter.

SMILES | D2 PAM-1 | D2 ag-1 | D2 antag | D2 ag-2 | D2 PAM-2 | D3 arrestin ag | D2 ag-3
Cc1ccc(C2=CC(=O)CC(C)(C)C2)cc1 | 10 | -3 | -14 | -1 | -12 | . | .
CCCCOc1ccc(C(C)NC(=O)c2cccc(Nc3nc4ccccc4n4nnnc34)c2)cc1 (stereo unspecified) | 0 | . | . | 1 | . | . | .
COc1ccc(Cl)cc1NC(=O)c1c(C(=O)Nc2cccc(C)c2C)sc2nc(C)cc(=O)n12 | 11 | . | . | 0 | . | . | .
O=C(CCCn1c(=O)[nH]c2ccccc2c1=O)NC1CCCCCC1 | 5 | 4 | 2 | 0 | -2 | . | .
CCN(C(=O)c1ccc(Br)o1)C1CCS(=O)(=O)C1 (stereo unspecified) | 20 | 12 | -6 | -1 | -7 | . | .
CN(n1cnc2ccccc2c1=O)S(C)(=O)=O | . | -1 | . | . | -4 | . | .
O=C(NCC(c1cccs1)S(=O)(=O)c1ccccc1)c1ccc(C(F)(F)F)cc1 (stereo unspecified) | -4 | . | . | 24 | . | . | .
CC(C)CCNC(=O)Nc1cc(C(=O)NCc2cccc(F)c2)ccc1N1CCCC1 | -7 | . | . | 1 | . | . | .
C/C(=C\c1ccccc1)CN1CCN(c2ccccc2F)CC1 | -29 | 11 | 67* | 18 | -10 | -14% | 9%
CCC(CC)c1nn2c(=O)cc(COc3ccc(NC(=O)c4ccccc4Cl)cc3)nc2s1 | 0 | . | . | 0 | . | . | .
O=C(c1ccc(Cl)cc1)c1ccccc1C(=O)N1CCOCC1 | 8 | -1 | 0 | 0 | -2 | . | .
OC(COC(c1ccccc1)c1ccccc1)CN1CCN(c2ccccn2)CC1 (stereo unspecified) | -19 | 13 | 78* | 77* | -15 | 4.5µM* | ?
O=C(CCN1CCN(S(=O)(=O)c2ccc(Cl)cc2)CC1)Nc1ccccc1F | 8 | 2 | 10 | 0 | -1 | . | .
Cc1cccc(C)c1N1CCN(CCn2c(=S)[nH]c3ccccc3c2=O)CC1 | -20 | -4 | 71* | 30 | -3 | -2% | 8%
COc1cc(OC)cc(-c2c(-c3cccs3)c3cc(-c4ccc(N(C)C)nc4)ccc3n2C)c1 | 20 | -4 | 3 | 0 | -3 | 2% | 14%
CC(CCc1ccccc1)NCC(O)c1ccc(O)c(C(N)=O)c1 (stereo unspecified) | -27 | 3 | 67* | 72* | -2 | 4% | ?
Cc1ccccc1-c1cc2nc(Oc3cccc(F)c3)n(C)c(=O)c2s1 | . | -2 | . | . | -3 | . | .
COc1ccc(N(Cc2cc3ccccc3[nH]c2=O)S(=O)(=O)c2ccc(OC)cc2)cc1 | -24 | -2 | 9 | -2 | -44 | . | .
COc1ccc(C(=O)NNC(=O)Cc2ccc([N+](=O)[O-])cc2)cc1 | -21 | 0 | -13 | 42* | -11 | 1% | -2%
COc1ccccc1/C=C1\SC(=S)N(CCC(=O)Nc2cc(C)on2)C1=O | . | 1 | -10 | 3 | -4 | . | .
CCCCC(=O)N(Cc1nc2sc(C)c(C)c2c(=O)[nH]1)C1CCCC1 | 9 | -4 | 1 | 1 | -8 | . | .
COc1cc(C2CC(=O)Nc3cc4c(cc32)OCCO4)cc(Br)c1OC (stereo unspecified) | -1 | . | . | 11 | . | . | .
CC(=O)c1cccc(CN2CCCC(N3CCN(c4ccccc4F)CC3)C2)c1 (stereo unspecified) | -28 | 12 | . | . | -1 | 8% | ?
CCN1CCC2(CC1)C(C#N)=C(N)Oc1c2sc2nc(C)cc(C)c12 | -23 | 6 | 53* | 67* | -16 | 16% | 8%
CCn1cc(C(=O)N2CCN(Cc3ccc4c(c3)OCO4)CC2)c(=O)c2ccc(C)nc21 | -24 | 6 | 13 | 68* | -15 | 4% | 12%
SMILES | D2 PAM-1 | D2 ag-1 | D2 antag | D2 ag-2 | D2 PAM-2 | D3 arrestin ag | D2 ag-3
CCNc1nc(Oc2ccc(=O)n(-c3ccccc3)n2)nc(N(C)C)n1 | 6 | -3 | -1 | 0 | ? | . | .
CC1(C)CC(=O)C=C(c2ccc3ccccc3c2)C1 | 4 | 0 | . | . | -8 | -2% | 3%
O=C(NCc1ccco1)C1OCCc2ccccc21 (stereo unspecified) | 9 | -1 | 4 | 1 | 0 | . | .
COc1cccc(NC(=O)N(C)C[C@@H]2OCc3cnnn3CCCC(=O)N([C@H](C)CO)C[C@@H]2C)c1 | . | -8 | . | . | 4 | . | .
Cc1cccc(C)c1OCC(O)CN1CCN(c2ccccn2)CC1 (stereo unspecified) | -19 | ? | 78* | 77* | ? | 0.2µM* | 5µM*
O=C(CCC(=O)Nc1ccc(Br)cc1)N/N=C/c1ccccc1F | -1 | 3 | 7 | 0 | -6 | . | .
Clc1ccccc1CN1CCN(c2ncccn2)CC1 | -39 | 70* | 76* | 80* | 59* | -3% | 20µM*
Cc1ccc(Nc2nc(N)nc(CN3CCN(c4ccccc4)CC3)n2)cc1Cl | . | ? | . | . | 102* | 21% | 20µM*
C=CCOc1ccc(Br)cc1CNCC | -28 | -3 | 67* | 62* | -8 | 9% | ?
O=C(NCCN1CCN(c2cccc(Cl)c2)CC1)c1ccc(CSc2nc3ccncc3[nH]2)cc1 | -14 | 9 | 86* | 46* | -13 | 22µM* | ?
Cc1cc(=O)oc2cc(NC(=O)c3ccc(OC(F)F)cc3)ccc12 | 3 | -1 | 2 | 0 | -6 | . | .
O=C(NCCOC(=O)c1ccc(C(=O)OCCNC(=O)c2cccnc2)s1)c1cccnc1 | -28 | -5 | 29 | 69* | -2 | -8% | -4%
CCOC(=O)C1CCN(c2c(C(=O)c3ccc(OC)cc3)cnc3ccccc23)CC1 | 9 | . | . | 1 | . | . | .
CCc1nc2ccc(C(=O)N(C)CCCN(C)C)cn2c1N(C)C(=O)C1CCCCC1 | . | -5 | . | . | -10 | . | .
CCN1CCN(C(=O)c2c(C)nn(-c3ccc(F)cc3)c2-n2cccc2)CC1 | -18 | . | . | 0 | . | . | .
COC(=O)Cc1ccc(NC(=S)N2CCN(c3ccc(OC)cc3)CC2)cc1 | 5 | -2 | -9 | 0 | -6 | . | .
CC(C)c1ccc(OCC(O)CN2CCN(c3ccccc3)CC2)cc1 (stereo unspecified) | -26 | ? | 78* | 54* | -8 | -4% | ?
C=CCC(=O)NC1CC(C)(C)Cc2c1cnn2-c1ccc(C)cc1 (stereo unspecified) | -20 | 4 | 14 | 72* | 0 | -8% | -5%
O=c1ccc2ccccc2c2ccccc12 | . | -7 | . | . | -13 | . | .
